According to PubChem BioAssay AID1650 (Southern Research Specialized Biocontainment Screening …, 2009):
Measured potencies and affinities stand elsewhere. Unmarked numbers belong to inactive results. No rule for the calls is given here.

Assay: mammalian cell viability reduction – secondary assay, cytotoxicity control for West Nile virus antiviral project, dose response (AID 1650)
Details: Mammalian host cell viability, cytotoxicity counter-screen; series mostly up to 10 µM; viability: at the top concentration

In order of falling “viability” value:
1. CN(C)CCCN1c2ccc([N+](=O)[O-])cc2CCc2cc([N+](=O)[O-])ccc21  92.4% [at 20 µM]
2. COc1ccccc1NC(=O)N1CCn2c(nc3ccccc32)C1  92.2% [at 20 µM]
3. Cc1cccc(-c2ccc(NC(=O)C3CCN(CC4CC4)CC3)cc2)c1  87.2% [at 20 µM]
4. Cc1cccc(CN2CCC(CNC(=O)Nc3ccc(F)c(Cl)c3)CC2)c1  86.1% [at 20 µM]
5. CN(C)CCCN(C(=O)c1ccc(S(=O)(=O)N2CCCc3ccccc32)cc1)c1nc2ccc(F)cc2s1  84.6% [at 20 µM]
6. CC(C)n1cc(/C=C2/SC(=O)N(CC(=O)Nc3ccc4c(c3)OCO4)C2=O)c2ccccc21  83.5% [at 20 µM]
7. COc1ccc(NC(=O)CSc2nc3ccccc3c(=O)n2CCCN2CCC(C)CC2)c(OC)c1  81.7% [at 20 µM]
8. CSc1cccc(NC(=S)N(CCCN2CCCC2)Cc2cccn2Cc2ccc(Cl)cc2)c1  81% [at 20 µM]
9. Cc1cc(N2CCCC2)nc2ccc(NC(=S)NCCCN3CCC(C)CC3)cc12  79.8% [at 20 µM]
10. O=c1[nH]c2ccc(Cl)cc2c(-c2ccccc2)c1N1CCN(CCO)CC1  79% [at 20 µM]
11. Cn1c(=O)n(CCCOc2ccc(Br)cc2)c2ccccc21  76.2% [at 20 µM]
12. O=C(CCN1C(=O)/C(=C\c2ccccc2Cl)SC1=S)N1CCN(c2ccccc2)CC1  76.2% [at 20 µM]
13. O=[N+]([O-])c1ccc(Cl)c(/C=N/n2c(C3CCCCC3)n[nH]c2=S)c1  75% [at 20 µM]
14. FC(F)(F)c1nnc(-c2ccccc2)nc1Sc1ccc(Cl)cc1  74.5% [at 20 µM]
15. COc1cc(CNC(C)(C)CO)cc(Br)c1OCc1ccc(Cl)cc1Cl  74.1% [at 20 µM]
16. COC(=O)c1c(NC(=O)CCS(=O)(=O)c2ccccc2)sc2c1CCN(C)C2  73.3% [at 20 µM]
17. Cc1ccc2oc(=O)c3cc(C(=O)NCCCN4CC(C)CC(C)C4)sc3c2c1 (stereo not given)  71.7% [at 20 µM]

In order of falling “viability” value:
1. Cc1c(/C=N/NC(=O)C(C)(C)Oc2ccc(Cl)cc2)cnn1C  97.1%
2. COc1ccc(C2c3[nH]c4ccccc4c3CCN2C(=O)c2ccccc2C(C)=O)c(F)c1 (stereo not given)  92.8%
3. COc1cc(C=Nc2c(C)cc(C)cc2C)ccc1OC(C)=O  92.2%
4. Cc1cc(C)cc(OC(=O)CS(=O)c2ccc(C(F)(F)F)cc2[N+](=O)[O-])c1 (stereo not given)  91.1%
5. CC(=O)N1CCN(CC(=O)Nc2c(Cl)ccc(C)c2Cl)CC1  89.8%
6. C=CCN=C1CC(C)(C)CC(=O)/C1=C(/O)CCC(=O)OC  87.2%
7. Cc1ccc(S(=O)(=O)N2CCCC2C(=O)Oc2ccccc2)cc1 (stereo not given)  86.8%
8. CCN1CCN(c2ncc(C(=O)Nc3cc(Cl)c(OC)cc3OC)c3ccccc23)CC1  86.6%
9. Cc1ccc(-n2c(SCC(=O)Nc3ccc(N4CCOCC4)cc3)nc3ccccc3c2=O)cc1  85.4%
10. C=CCn1cc(C(=O)NCCCOCC)c(=O)c2cc(S(=O)(=O)N(CC)CC)ccc21  84.2%
11. CN1CCN(NC(=O)c2cc(-c3ccc(Br)s3)nc3ccccc23)CC1  83.9%
12. Cc1cccc2c1NC(=O)/C2=C\C(=O)c1cccs1  82.2%
13. CCn1ncc(CN2CCC(C(=O)Nc3cccc(-c4cccc(F)c4)c3)CC2)c1C  82.2%
14. CCOc1ccc2nc(N3CCCC(C(=O)NCCCN4CCCCC4)C3)sc2c1 (stereo not given)  82.1%
15. CCN(CC)CCCN1CC(O)=C(c2nc3ccccc3s2)C1=N  81.1%
16. CC1CCN(CCc2nc3cc(NC(=O)COc4ccc(Cl)cc4)ccc3n2C)CC1  80.5%
17. CN1C(=O)/C(=C\C(=O)c2cccs2)c2ccccc21  80%
18. CN1CCN(c2ccc(C(F)(F)F)cc2NC(=O)Nc2ccccc2)CC1  79.8%
19. CCN1CCN(c2cc(C)c3cc(NC(=S)N4CCCC(C)C4)ccc3n2)CC1 (stereo not given)  78.8%
20. Cc1ccc(C)c(N2CCN(CCCNC(=O)Cn3cccc3C(=O)c3ccccc3)CC2)c1  78.4%
21. CCN1C/C(=C/c2ccc(N3CCOCC3)cc2)C(=O)/C(=C/c2ccc(N3CCOCC3)cc2)C1  75.8%
22. C/C(N)=C(/C#N)C(=O)COC(=O)c1cc(-c2ccc(Br)cc2)nc2ccccc12  72.3%
23. CCOC(=O)C(=CNc1ccc2c(c1)nnn2-c1ccc(Cl)cc1)C(=O)OCC  70.6%
